The results in this text go back to PubChem BioAssay.

For orientation: inhibition means the relative decrease from the control value, in per cent.

Structures are written as SMILES. Active and inactive are the calls of the source.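 The calls were made as follows, unless noted: active = fluorescence slope higher than the sample average by over 3 SD (cut at about -0.22 in these data, passing the limit was not always enough); inactive = the rest.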

Assay [1] is described as follows: inhibitors of TNFa-induced NFkB p65 translocation, primary screen, imaging, HUVEC, MLSMR starter and 10KST1 sets (AID 438;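 active = inhibition above 20% together with a positive visual image hit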;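 also: compound added about 3h40 before a 20 min TNFalpha stimulation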;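 as to inhibition: signal is the nuclear over cytoplasmic p65 intensity ratio per well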). The settings on record: HUVEC TNFa-induced p65 nuclear translocation; cell count: measured here: nuclei count (cytotoxicity indicator), at 2.08 µM; inhibition: at 2 µM, stronger effect = higher value, 0% TNFa-plus-vehicle, 100% no-TNFa wells.
The nature of assay [2]: inhibitors of mutant huntingtin aggregation, primary screen, imaging, exon1htt(103Q)mCFP cells, high-content imaging (AID 483;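 active = visual image review flags a hit and inhibition of aggregation exceeds 20%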;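 also: compound exposure lasted 3 days before fixation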;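 as to nuclei count: percent of the per-plate median nuclei count of sample wells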). To be noted: exon1htt(103Q)mCFP cell line, aggregate imaging, at 2 µM; inhibition of aggregation: stronger effect = higher value; nuclei count: measured here: cell count, toxicity.
Assay [3] can be described thus: inhibitors of E-selectin induction by TNFa, primary screen, imaging, HUVEC, immunofluorescence, MLSMR starter and 10KST1 sets (AID 487;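 active = visually confirmed hit in the image check and inhibition above 20%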;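 as to inhibition: signal is fraction of cell area covered by stained E-selectin grains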;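 as to nuclei count: 100% = median nuclei count of all wells on the same plate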). The settings on record: HUVEC TNFalpha-induced E-selectin immunofluorescence imaging, at 2 µM; inhibition: stronger effect = higher value; nuclei count: measured here: cell number, toxicity.
A short description of assay [4]: DUSP6 inhibitors restoring Erk phosphorylation by chemical complementation, primary imaging in DUSP6-transfected HeLa (AID 609;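 active = compounds giving at least 50% inhibition in the cell-based MKP-3 phosphatase rescue imaging test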;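 as to inhibition: phospho-Erk level distribution per well compared with pooled transfected vehicle control wells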). To be noted: HeLa MKP-3 transfected, phospho-Erk imaging KS statistic, at 10 µM, cells stimulated with TPA for 15 min.
In assay [5] the target is Dual specificity protein phosphatase 6 (Homo sapiens) (UniProt Q16828). Described as above. To be noted: HeLa MKP-3 transfected, phospho-Erk imaging KS statistic; at 10 µM; stronger effect = higher value; cells stimulated with TPA for 15 min.
In assay [6] the target is Voltage-gated potassium channel subunit beta-2 (Rattus norvegicus) (UniProt P62483). Briefly: KvBeta enzyme negative modulators, primary screen, biochemical, NADPH fluorescence (AID 622).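 Also: slope of raw intensity against log time taken from 70 to 1610 s.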 To be noted: recombinant KvBeta, 4-cyanobenzaldehyde reduction, at 10 µM, stronger effect = higher value.
Assay [7] shares this target. In words: KvBeta positive modulators, primary screen, biochemical, NADPH fluorescence (AID 623;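 active = NADPH fluorescence slope more negative than the mean of all samples by about 3 SD, 99.7% confidence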;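 also: fluorescence intensity change per second fitted from 20 to 320 s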). The settings on record: Recombinant KvBeta, NADPH fluorescence decrease slope, 10 min; at 10 µM; stronger effect = lower value.
The target of assay [8] is Alpha-2C adrenergic receptor (Homo sapiens) (UniProt P18825). Briefly: modulators of alpha2C/GIRK thallium flux, primary screen, cell-based, HEK293 alpha2C/GIRK1/2 (AID 624;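 active = fluorescence slope after compound addition differing from the mean of all screened samples at 99.7% confidence, in either direction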;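 also: slope of fluorescence ratio to pre-addition baseline per second over 15 to 24 s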). To be noted: thallium flux BTC fluorescence, at 10 µM, actives lie on both sides.
Assay [9] can be described thus: inhibitors of larval lipid processing in zebrafish, primary screen, whole organism, PED6 fluorescence, gall bladder and intestine (AID 686;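 active = a full or partial loss of lipid-probe fluorescence in the fish gall bladder, intestine or both, judged by eye; inactive = no fluorescence loss, or compound toxic to the fish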;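 also: larvae 5 to 7 days old with five fish per well; signal comes from phospholipase A2 cleavage of quenched PED6 carried via bile; overnight exposure to compound and PED6 before scoring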). To be noted: Zebrafish larvae PED6 lipid processing, fluorescence scoring; screened at 20 µM (by protocol).
Assay [10] can be described thus: inhibitors of Chlamydomonas gravitaxis, primary screen, whole organism, Chlamydomonas reinhardtii, WT vs cilia-less mutant, absorbance, 96-well (AID 463189;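 active = inhibition at or above 50% relative to wild type and mutant plate controls; inactive = inhibition below 50%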;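 also: 0% = wild type cc124 cells in DMSO and 100% = ciliumless bld1 mutant cells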). The settings on record: OD600 absorbance, 2 days, at 10 µM, stronger effect = higher value.
A short description of assay [11]: inhibitors of Sendai virus-induced IRF3 signaling, primary screen, TLR/RLR signaling modifier project, cell-based, Sendai virus stimulus, luciferase, 10K MLSCN set (AID 602276;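 active = inhibition at or above 50% at 10 µM; inactive = inhibition below 50%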;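 also: firefly luciferase from ISG56 promoter only with Renilla not read in this screen; 0% = Sendai virus plus DMSO and 100% = medium plus DMSO without virus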). The settings on record: HEK293 RL24 IRF3 luciferase reporter, at 10 µM, stronger effect = higher value. Background: Reporter assays use an easily measured gene product as a stand-in for the process of interest.

Assay [12] in a line: inhibitors of poly I:C-induced TLR3 signaling, primary screen, cell-based, poly I:C stimulus, luciferase, 10K MLSCN set (AID 602277;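 active = inhibition of the reporter signal at or above 50%; inactive = inhibition below 50%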). The settings on record: HEK293-TLR3 RL24 IRF3 luciferase reporter, at 10 µM, stronger effect = higher value.
The mark [13] stands for this setting: measured here: cell density z-score.
Setting [14] is: measured here: nuclear c-Myc green intensity z-score.
Setting [15] is: measured here: nuclear pErk red intensity z-score, stronger effect = higher value.

Sequence of Dual specificity protein phosphatase 6 (Homo sapiens) (Q16828 whole entry, looked up): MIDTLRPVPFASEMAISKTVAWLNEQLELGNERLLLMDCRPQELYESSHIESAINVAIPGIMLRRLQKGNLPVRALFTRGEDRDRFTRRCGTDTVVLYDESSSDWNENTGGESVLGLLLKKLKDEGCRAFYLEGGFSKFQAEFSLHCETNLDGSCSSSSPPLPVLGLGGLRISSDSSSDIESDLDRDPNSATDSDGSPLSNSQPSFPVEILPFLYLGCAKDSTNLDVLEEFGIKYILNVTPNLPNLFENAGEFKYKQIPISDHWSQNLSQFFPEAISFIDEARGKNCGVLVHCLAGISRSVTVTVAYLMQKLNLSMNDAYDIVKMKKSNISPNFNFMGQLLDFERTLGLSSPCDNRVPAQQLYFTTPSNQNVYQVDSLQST
Sequence of Alpha-2C adrenergic receptor (Homo sapiens) (P18825 whole entry, looked up): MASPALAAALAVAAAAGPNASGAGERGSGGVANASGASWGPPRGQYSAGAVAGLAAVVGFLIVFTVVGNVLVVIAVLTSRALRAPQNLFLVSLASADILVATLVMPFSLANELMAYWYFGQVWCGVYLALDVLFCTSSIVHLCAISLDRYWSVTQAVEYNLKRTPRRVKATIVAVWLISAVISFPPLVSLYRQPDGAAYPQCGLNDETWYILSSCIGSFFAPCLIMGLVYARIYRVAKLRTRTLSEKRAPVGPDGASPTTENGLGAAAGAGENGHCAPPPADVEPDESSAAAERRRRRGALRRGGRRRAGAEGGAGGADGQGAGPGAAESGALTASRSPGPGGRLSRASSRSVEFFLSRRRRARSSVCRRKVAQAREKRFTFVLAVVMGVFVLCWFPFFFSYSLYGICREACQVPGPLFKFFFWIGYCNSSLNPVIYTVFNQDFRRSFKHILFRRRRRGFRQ
Sequence of Voltage-gated potassium channel subunit beta-2 (Rattus norvegicus) (P62483 whole entry, looked up): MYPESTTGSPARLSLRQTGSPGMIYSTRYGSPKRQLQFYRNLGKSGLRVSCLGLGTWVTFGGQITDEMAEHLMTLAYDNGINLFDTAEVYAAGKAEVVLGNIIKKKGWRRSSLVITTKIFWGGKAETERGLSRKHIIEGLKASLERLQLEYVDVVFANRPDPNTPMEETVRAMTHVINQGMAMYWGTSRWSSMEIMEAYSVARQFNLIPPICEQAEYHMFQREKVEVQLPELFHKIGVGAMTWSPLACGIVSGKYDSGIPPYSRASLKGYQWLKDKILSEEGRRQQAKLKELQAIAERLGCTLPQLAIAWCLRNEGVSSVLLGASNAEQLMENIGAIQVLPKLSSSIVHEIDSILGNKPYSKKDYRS

As for `CCCCCC(=O)N1CC2(C)CN(C(=O)CCCCC)CC(C)(C1)C2=O`, the cell count in [1] amounted to 482. Besides, the inhibition in [1] is 3.2% (inactive); in assay [3], -94.9% (inactive); in assay [5] it was 7.42% (inactive); in assay [10] it was 24% (inactive); in assay [11], 6.58% (inactive); in assay [12], 21.5% (inactive). Besides, the inhibition of aggregation in assay [2] is -8.1% (inactive). Further, the nuclei count in [2] came to 97.5%; in assay [3], 101%. The results for the z-score in assay [4] (setting [13]), in assay [4] (setting [14]) and in assay [4] (setting [15]) were 0.798, 0.672 and 0.65, respectively. Further, the fluorescence slope in assay [6] was -0.352 (inactive). The NADPH fluorescence slope in [7] is -4.5e-05 (inactive). Further, in assay [8], the slope is 0.00564 (inactive). In addition, the outcome in assay [9] was inactive.

For the compound `C=CCn1c(SCC#N)nc2c(c1=O)C(C)(C)Cc1ccccc1-2`, the cell count in assay [1] is 648. In addition, the inhibition in assay [1] is -0.1% (inactive); in [3] it was -30.9% (inactive); in assay [5] it was 34.8% (inactive); in assay [10] it was 104% (active); in [11] it was -4.84% (inactive); in [12] it was 6.72% (inactive). For the same compound, the inhibition of aggregation in assay [2] was 11.6% (inactive). The results for the nuclei count in [2] and in assay [3] were 107% and 136%, respectively. For the same compound, the z-score is 1.4 in [4] (setting [13]), 0.411 in [4] (setting [14]) and -0.925 in assay [4] (setting [15]). Besides, the fluorescence slope in assay [6] is -0.315 (inactive). Also, the NADPH fluorescence slope in assay [7] was -5.8e-06 (inactive). Also, the slope in [8] was 0.00525 (inactive). The compound was called inactive in assay [9].

Consider `COc1cc(/C=N/n2c(C)nnc2C)cc(OC)c1OC`, for which the cell count in assay [1] was 454. Also, the inhibition in assay [1] was -5.9% (inactive); in [3] it was -27.1% (inactive); in assay [5] it was -1.75% (inactive); in assay [10], 23.6% (inactive); in assay [11], 14% (inactive); in [12], 13.7% (inactive). Further, in [2], the inhibition of aggregation is 3.2% (inactive). For the same compound, the nuclei count in [2] was 109%; in assay [3], 92.1%. In addition, the z-score was 0.126 in assay [4] (setting [13]), -0.553 in assay [4] (setting [14]) and -1.17 in assay [4] (setting [15]). In addition, the fluorescence slope in assay [6] is -0.395 (inactive). Besides, the NADPH fluorescence slope in assay [7] is -3.1e-06 (inactive). In assay [8], the slope is 0.00638 (inactive). Besides, in assay [9], the compound was classed as inactive.

For the compound `c1ccc(Cc2nnc3n2CCCCC3)cc1`, the cell count in assay [1] was 427. Besides, the inhibition was -7.4% (inactive) in [1]; -122% (inactive) in assay [3]; -0.608% (inactive) in [5]; 22.9% (inactive) in assay [10]; 13.8% (inactive) in assay [11]; 22.9% (inactive) in assay [12]. Also, in assay [2], the inhibition of aggregation was 0.9% (inactive). In addition, the nuclei count in assay [2] stood at 104%; in assay [3], 114%. For the same compound, the z-score in assay [4] (setting [13]) is -1.13; in [4] (setting [14]) it was -0.00465; in [4] (setting [15]) it was -0.441. Moreover, the fluorescence slope in assay [6] was -0.55 (inactive). Besides, the NADPH fluorescence slope in [7] is -4.5e-05 (inactive). In addition, the slope in assay [8] was 0.0052 (inactive). The compound was called inactive in [9].

Take `COc1cc(-c2nn3c(-c4cccnc4)nnc3s2)cc(OC)c1OC`: in assay [1], the cell count is 561. Further, the inhibition in assay [1] was -0.7% (inactive); in [3] it was -152% (inactive); in assay [5] it was 15.5% (inactive); in [10] it was 18.4% (inactive); in assay [11], 12.1% (inactive); in assay [12], 8.92% (inactive). For the same compound, in [2], the inhibition of aggregation is -9.6% (inactive). For the same compound, the nuclei count worked out at 103% in assay [2] and 134% in [3]. The z-score in assay [4] (setting [13]) was 0.586; in assay [4] (setting [14]), -0.752; in [4] (setting [15]), -1.22. Besides, in [6], the fluorescence slope was -0.41 (inactive). The NADPH fluorescence slope in [7] was -0.000121 (inactive). In addition, the slope in [8] was 0.0074 (inactive). In addition, the compound was classed as inactive in [9].

Regarding `Cc1cc(C)c(C#N)c(SCc2[nH]nc3c2C(c2ccccc2)C(C#N)=C(N)O3)n1` (configuration not stated), the cell count in assay [1] is 633. Also, the inhibition in assay [1] was -7.7% (inactive); in [3], -6.9% (inactive); in assay [5], -7.28% (inactive); in assay [10] it was 31.6% (inactive); in assay [11] it was 12.1% (inactive); in assay [12] it was 20.3% (inactive). The inhibition of aggregation in [2] is 5.8% (inactive). Further, the nuclei count was 104% in [2] and 114% in [3]. Further, the z-score in assay [4] (setting [13]) is 0.152; in assay [4] (setting [14]) it was -0.343; in assay [4] (setting [15]) it was 0.203. The fluorescence slope in assay [6] was -0.571 (inactive). Also, the NADPH fluorescence slope in assay [7] was 2.5e-06 (inactive). In addition, the slope in assay [8] was 0.00484 (inactive). For the same compound, in assay [9], the outcome was inactive.
